An excerpt weighted towards active compounds, which were near 28% of everything screened.
PLK1 kinase inh = inhibitors of human PLK1 kinase | actives 0.53% (n = 97,000) | recombinant PLK1 kinase, TR-FRET peptide phosphorylation | AID 619 | P53350 | inhibition, % at 10 µM;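 active means inhibition of 50% or more in the single-concentration screen; inactive means inhibition below 50%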
Target sequence (P53350 whole entry, looked up): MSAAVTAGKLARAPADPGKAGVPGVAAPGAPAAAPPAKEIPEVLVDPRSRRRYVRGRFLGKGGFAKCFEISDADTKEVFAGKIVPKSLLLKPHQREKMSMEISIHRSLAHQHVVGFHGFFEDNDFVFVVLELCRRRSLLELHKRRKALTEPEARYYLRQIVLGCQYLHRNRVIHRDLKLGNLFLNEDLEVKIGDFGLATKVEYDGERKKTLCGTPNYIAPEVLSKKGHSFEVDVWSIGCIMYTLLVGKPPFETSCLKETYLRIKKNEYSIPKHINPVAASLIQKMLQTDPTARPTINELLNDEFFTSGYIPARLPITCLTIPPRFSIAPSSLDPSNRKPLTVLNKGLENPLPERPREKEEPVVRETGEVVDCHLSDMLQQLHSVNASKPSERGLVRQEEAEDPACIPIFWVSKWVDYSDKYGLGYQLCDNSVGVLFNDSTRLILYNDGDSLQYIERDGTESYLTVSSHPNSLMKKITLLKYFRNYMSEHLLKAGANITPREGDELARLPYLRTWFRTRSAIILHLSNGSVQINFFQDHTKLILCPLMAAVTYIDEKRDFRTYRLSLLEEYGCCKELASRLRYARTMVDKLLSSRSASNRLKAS
CYP2C19 inhib = inhibitors of human CYP2C19 | P33261 | AID 778 | CYP2C19 Supersomes, luciferin-H EGE luminescence, 30 min | inhibition, % at 5 µM | actives 21% (n = 96,000);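 active means CYP2C19 inhibition above a set limit at 5 µM in the primary screen, cut at about 50% in these data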
CYP2C19 activ = cytochrome P450 2C19 (human) activation | 96,000 tested, under 10 active | AID 1025 | recombinant CYP2C19, luciferin-H EGE luminescence; active compounds read high; 0 = fully inhibited enzyme, 1 = untreated enzyme | activation factor at 5 µM;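 active means activation factor of at least 2 at 5 µM in the primary screen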
CYP2C9 act = activators of human CYP2C9. recombinant CYP2C9, luciferin-H conversion, luminescence; active compounds read high; factor 1 = untreated enzyme, 0 = blocked. actives 1.4% (n = 96,000). P11712. activation factor at 5 µM;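 active means activation factor of 2 or more for CYP2C9 at a 5 µM dose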
CYP2C9 inhib = blocks human cytochrome P450 2C9; AID 777; CYP2C9 Supersomes, luciferin-H conversion, luminescence; inhibition, % at 5 µM; P11712; actives 20% (n = 96,000);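 active means blocking of liver enzyme CYP2C9 beyond about 50% at 5 µM, limit read from the data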
Plk1 PBD FP = inhibitors of human Plk1 polo box domain binding; Plk1 PBD phosphopeptide binding, fluorescence polarization; AID 693; actives 0.13% (n = 97,000); P53350; inhibition, %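 (tested at about 20 µM)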; in the data active means inhibition above about 34%, passing the limit was not always enough
Of the large screens only hits and unclear results are named; the others gave an inactive call.

CC(=O)Nc1nonc1NC(=O)CSc1ccccn1	none
CCCOC(=S)N/C(=N\S(=O)(=O)c1ccccc1)c1ccccc1	CYP2C9 inhib 67
COc1ccc(NC(=O)c2ccc(CN3CCN(c4ccccc4)CC3)cc2)cc1	none
Brc1ccc(OCCOCCN2CCOCC2)cc1	none
COc1cccc(-c2csc3nc[nH]c(=O)c23)c1	PLK1 kinase inh 61, CYP2C19 inhib 59
CCCCn1c(SCC(=O)c2ccccc2)nc2c1c(=O)[nH]c(=O)n2C	CYP2C9 inhib 70.5
CCn1c(C(=O)N2CCCC(C(=O)NCCc3ccc(C)cc3)C2)cc2sccc21 (configuration not stated)	CYP2C9 inhib 50
Cc1cc(Cl)ccc1OC(C)C(=O)Nc1ccccc1N1CCOCC1 (configuration not stated)	CYP2C19 inhib 90, CYP2C9 inhib 97
CCOC(=O)C1CCN(CC(=O)Nc2c(C(=O)OC)[nH]c3ccc(Cl)cc23)CC1	CYP2C19 inhib 73
c1ccc(CN2CCOCC2)cc1	none
CC1CC(=O)NN=C1c1ccc(N(C)C)c([N+](=O)[O-])c1 (configuration not stated)	none
O=C(CN1C(=O)C2CC=CCC2C1=O)Nc1ccc(-c2nnc3n2CCCCC3)cc1 (configuration not stated)	none (no result: PLK1 kinase inh, Plk1 PBD FP)
CCn1c(SCC(=O)Nc2nccs2)nnc1-c1ccc(C)cc1	none (no result: CYP2C19 inhib, CYP2C19 activ, CYP2C9 act, CYP2C9 inhib)
O=c1c2ccccc2nnn1CSc1nnc(-c2cccs2)n1Cc1ccccc1	none (no result: PLK1 kinase inh, Plk1 PBD FP)
O=C(O)COc1ccc(C(=O)Cc2ccc3c(c2)OCCCO3)c(O)c1	none
CCc1cc2cc3c(cc2nc1SCC(=O)Nc1nnc(C)s1)OCCO3	CYP2C9 inhib 59.4
Cn1cnc([N+](=O)[O-])c1Nc1cccc(O)c1	none
CCc1ccc(C(=O)CSC2=C(C#N)C(c3ccco3)C(C(C)=O)=C(C)N2)cc1 (configuration not stated)	CYP2C9 inhib 75.8
CC(=O)NC(Cc1ccccc1)C(=O)N1CCN(C(=O)c2cccs2)CC1 (configuration not stated)	none
O=C1CCCN1c1ccc(S(=O)(=O)Oc2cccc(Cl)c2)cc1[N+](=O)[O-]	CYP2C19 inhib 66.5
COc1ccc(C(=O)NC(Nc2ccccc2)C(Cl)(Cl)Cl)cc1 (configuration not stated)	CYP2C9 inhib 84.9
COCCNC(=O)c1c(N)n(CCC2=CCCCC2)c2nc3ccccc3nc12	CYP2C19 inhib 92, CYP2C9 inhib 96
COc1cccc(-c2noc(C(C)n3nc(C)c([N+](=O)[O-])c3C)n2)c1 (configuration not stated)	CYP2C9 inhib 55
Cc1cc(C)n(-c2nc3c(c(=O)[nH]c(=O)n3C)n2CC(O)COc2ccccc2C)n1 (configuration not stated)	CYP2C19 inhib 74
COc1ccc(-c2cc(CCCC(=O)NCCc3cc(OC)ccc3OC)no2)cc1	CYP2C19 inhib 57.3, CYP2C9 inhib 65.8
O=C(O)C(Oc1ccc2c3c(c(=O)oc2c1)CCC3)c1ccccc1 (configuration not stated)	none
COc1cc2ccccc2cc1-c1nnc(COc2ccccc2)o1	none
CCOC(=O)c1c(NC(=O)c2nn(CC)cc2Br)c(C#N)cn1-c1ccccc1	CYP2C19 inhib 75
COc1ccc2[nH]c(=O)c(CNc3ccccc3)cc2c1	none
COc1ccc2cc(CN(CCCN3CCOCC3)Cc3nnnn3C3CCCCC3)c(=O)[nH]c2c1	none
Cc1cc(C)c(S(=O)(=O)Nc2ccc[nH]c2=O)c(C)c1	CYP2C19 inhib 85, CYP2C9 act 4
CC1CCN(S(=O)(=O)c2ccc3c(c2)oc(=O)n3CC(=O)N2c3ccccc3CC2C)CC1 (configuration not stated)	none
CCOC(=O)NC(=O)CSc1nnc(C)s1	none
CC(NC(=O)NC1CCCCC1)C(c1cccs1)N1CCN(Cc2ccccc2)CC1 (configuration not stated)	CYP2C9 inhib 54.5
CN1CCN(C(=O)c2ccc3c(c2)N(Cc2ccc(Cl)cc2)C(=O)c2ccccc2S3=O)CC1 (configuration not stated)	none (no result: PLK1 kinase inh, Plk1 PBD FP)
Nc1c(C(=O)Nc2ccc3c(c2)OCCO3)nnn1CCc1ccccc1	CYP2C19 inhib 57, CYP2C9 inhib 79
CS(=O)(=O)N1CCC(C(=O)Nc2ccc(Cl)c(C(F)(F)F)c2)CC1	none
c1ccc2oc(CCc3nc4ccccc4o3)nc2c1	none (no result: PLK1 kinase inh, Plk1 PBD FP)
C#CCOc1ccc2c(C)cc(=O)oc2c1	CYP2C19 inhib 64
